Compounds without any hit were thinned out: in the full panel of roughly 83,000, 20% have a hit.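 Negative percent growth values reflect cell death: -40 means 40% of the cells present at the start died, and -100 means all died.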 Activity calls are given as the source filed them. The calls were made as follows: active = growth percent below 10; inactive = the rest.
Tests used:
Experiment in all cases: NCI-60 one-dose screen, 48 h (100 = growth as untreated, 0 = no growth, -100 = all killed)
Settings in all cases: 10 µM unless noted
RPMI-8226 leukemia = tested on: RPMI-8226 leukemia
OVCAR-8 ovarian = tested on: OVCAR-8 ovarian
OVCAR-5 ovarian = tested on: OVCAR-5 ovarian
OVCAR-4 ovarian = tested on: OVCAR-4 ovarian
SK-OV-3 ovarian = tested on: SK-OV-3 ovarian
IGROV1 ovarian = tested on: IGROV1 ovarian
OVCAR-3 ovarian = tested on: OVCAR-3 ovarian
HS 578T breast = tested on: HS 578T breast
NCI/ADR-RES ovarian = tested on: NCI/ADR-RES ovarian
T-47D breast = tested on: T-47D breast

Measured: growth

O=C1CC(C(F)(F)F)=NN1C(=O)c1nn(-c2ccc(Cl)cc2)cc1O
inactive: RPMI-8226 leukemia 71.6% | OVCAR-8 ovarian 71.9% | OVCAR-5 ovarian 87.6% | OVCAR-4 ovarian 79% | SK-OV-3 ovarian 75.4% | IGROV1 ovarian 88.7% | OVCAR-3 ovarian 65.7% | HS 578T breast 106% | NCI/ADR-RES ovarian 72.4% | T-47D breast 84.8%

CCN1C(=O)c2ccc3c4c(ccc(c24)C1=O)C(=O)N(CCCNCc1ccccc1OC)C3=O
inactive: SK-OV-3 ovarian 11.1%
active: RPMI-8226 leukemia -23% | OVCAR-8 ovarian -22.9% | OVCAR-5 ovarian -90.6% | OVCAR-4 ovarian -60.3% | IGROV1 ovarian -63% | OVCAR-3 ovarian -20.1% | HS 578T breast -31.2% | NCI/ADR-RES ovarian 4.44% | T-47D breast -50.5%

COc1ccc(OC)c(NC(=O)c2cc3oc4ccccc4c3cc2O)c1
inactive: RPMI-8226 leukemia 53.4% | OVCAR-8 ovarian 86.7% | OVCAR-5 ovarian 103% | OVCAR-4 ovarian 91.4% | SK-OV-3 ovarian 81.1% | IGROV1 ovarian 56.1% | OVCAR-3 ovarian 137% | HS 578T breast 84.6% | NCI/ADR-RES ovarian 88.6% | T-47D breast 74.4%

COc1ncc(-c2ccc3nccc(C#CCN4CCN(S(C)(=O)=O)CC4)c3c2)cc1NS(=O)(=O)c1ccc(F)cc1F
inactive: OVCAR-5 ovarian 11.3%
active: RPMI-8226 leukemia -30.1% | OVCAR-8 ovarian 7.2% | OVCAR-4 ovarian 8.24% | SK-OV-3 ovarian -11.1% | IGROV1 ovarian -35.9% | OVCAR-3 ovarian -20.7% | HS 578T breast -13.9% | NCI/ADR-RES ovarian 6.28% | T-47D breast 3.5%

Clc1ccc([C@@H]2C[C@@H]3Cc4cc(Br)c5ccccc5c4N2O3)c(Cl)c1
inactive: RPMI-8226 leukemia 89.3% | OVCAR-8 ovarian 98.3% | OVCAR-5 ovarian 101% | OVCAR-4 ovarian 84.7% | SK-OV-3 ovarian 79.5% | IGROV1 ovarian 79.4% | OVCAR-3 ovarian 41.6% | HS 578T breast 92.3% | NCI/ADR-RES ovarian 55.5% | T-47D breast 96.9%

O=C(O)c1ccc(NC(=O)c2cccc(Nc3ccnc(C(F)(F)F)c3)c2)cc1
inactive: RPMI-8226 leukemia 98.3% | OVCAR-8 ovarian 98.9% | OVCAR-5 ovarian 103% | OVCAR-4 ovarian 98.1% | SK-OV-3 ovarian 105% | IGROV1 ovarian 106% | OVCAR-3 ovarian 104% | HS 578T breast 98.3% | NCI/ADR-RES ovarian 107% | T-47D breast 94.3%

C[C@@H]1CC[C@H]2[C@@H](C)C(O)O[C@@H]3O[C@]4(C)CC[C@@H]1[C@]32OO4 (stereo not given in full)
active: RPMI-8226 leukemia 3.35% | NCI/ADR-RES ovarian 9.21%
inactive: OVCAR-8 ovarian 19.2% | OVCAR-5 ovarian 26.5% | OVCAR-4 ovarian 40.2% | SK-OV-3 ovarian 95.4% | IGROV1 ovarian 38.9% | OVCAR-3 ovarian 30.1% | HS 578T breast 46.4% | T-47D breast 36.3%

C[C@]12CC[C@@H]3c4ccc(O)c([N+](=O)[O-])c4CC[C@H]3[C@@H]1CC[C@@H]2NS(=O)(=O)c1cccc(Br)c1
inactive: RPMI-8226 leukemia 10.7% | OVCAR-8 ovarian 40% | OVCAR-5 ovarian 88.2% | OVCAR-4 ovarian 40.4% | SK-OV-3 ovarian 80.3% | IGROV1 ovarian 34.8% | OVCAR-3 ovarian 28.5% | HS 578T breast 62.5% | NCI/ADR-RES ovarian 26.8% | T-47D breast 24.6%

CCOc1nc(-c2ccccc2)cc2c(O)c(C(=O)n3nc(C)cc3C)[nH]c(=O)c12
inactive: RPMI-8226 leukemia 103% | OVCAR-8 ovarian 101% | OVCAR-5 ovarian 106% | OVCAR-4 ovarian 100% | SK-OV-3 ovarian 102% | IGROV1 ovarian 97.4% | OVCAR-3 ovarian 112% | HS 578T breast 115% | NCI/ADR-RES ovarian 111% | T-47D breast 107%

O=C(/C=C/c1ccc(Cl)cc1)c1ccccc1
active: RPMI-8226 leukemia 1.52%
inactive: OVCAR-8 ovarian 97.5% | OVCAR-5 ovarian 99.5% | OVCAR-4 ovarian 107% | SK-OV-3 ovarian 126% | IGROV1 ovarian 101% | OVCAR-3 ovarian 101% | HS 578T breast 126% | NCI/ADR-RES ovarian 107% | T-47D breast 92.4%

O=C(OC[C@H]1O[C@H](OC(=O)c2cc(O)c(O)c(OC(=O)c3cc(O)c(O)c(O)c3)c2)[C@H](OC(=O)c2cc(O)c(O)c(OC(=O)c3cc(O)c(O)c(O)c3)c2)[C@@H](OC(=O)c2cc(O)c(O)c(OC(=O)c3cc(O)c(O)c(O)c3)c2)[C@@H]1OC(=O)c1cc(O)c(O)c(OC(=O)c2cc(O)c(O)c(O)c2)c1)c1cc(O)c(O)c(OC(=O)c2cc(O)c(O)c(O)c2)c1
active: NCI/ADR-RES ovarian 9.15%
inactive: RPMI-8226 leukemia 34.9% | OVCAR-8 ovarian 30.2% | OVCAR-5 ovarian 48.3% | OVCAR-4 ovarian 37.8% | SK-OV-3 ovarian 49.8% | IGROV1 ovarian 29.8% | OVCAR-3 ovarian 13.8% | HS 578T breast 66.1% | T-47D breast 33.2%

C=C1c2c(C)nn(-c3ccc(C#CCOC4OC(CO)C(O)C(O)C4O)cc3)c2N(C)C23C[C@H]1C1(C)c4c(C)nn(-c5ccc(C#CCOC6OC(CO)C(O)C(O)C6O)cc5)c4N(C)C(C)(C[C@H]12)C3 (stereo not given in full)
inactive: OVCAR-8 ovarian 12% | OVCAR-5 ovarian 51% | OVCAR-4 ovarian 14.7% | SK-OV-3 ovarian 15.3% | IGROV1 ovarian 24.7% | NCI/ADR-RES ovarian 77.2%
active: RPMI-8226 leukemia -36.4% | OVCAR-3 ovarian 3.73% | HS 578T breast 1.04% | T-47D breast 7.11%

O=C(CCc1nnc(SCc2ccccc2)s1)c1nc2ccccc2[nH]1
inactive: RPMI-8226 leukemia 82.9% | OVCAR-8 ovarian 98.7% | OVCAR-5 ovarian 99.2% | OVCAR-4 ovarian 85.7% | SK-OV-3 ovarian 103% | IGROV1 ovarian 103% | OVCAR-3 ovarian 106% | HS 578T breast 106% | NCI/ADR-RES ovarian 87.1% | T-47D breast 95%

O=C(CN1CCCCC1)Sc1nnc2sc3ccccc3n12
inactive: RPMI-8226 leukemia 108% | OVCAR-8 ovarian 98.8% | OVCAR-5 ovarian 144% | OVCAR-4 ovarian 105% | SK-OV-3 ovarian 89.5% | IGROV1 ovarian 121% | OVCAR-3 ovarian 111% | HS 578T breast 110% | NCI/ADR-RES ovarian 100% | T-47D breast 92.2%

COc1ccc(C2CC(c3ccc(OC)c(OC)c3)=NN2C(=O)c2cc(OC)c(OC)c(OC)c2)cc1 (stereo not given)
inactive: RPMI-8226 leukemia 50.2% | OVCAR-8 ovarian 34.2% | OVCAR-5 ovarian 66.5% | OVCAR-4 ovarian 58.8% | SK-OV-3 ovarian 30.3% | IGROV1 ovarian 31.5% | NCI/ADR-RES ovarian 13% | T-47D breast 36.4%
active: OVCAR-3 ovarian -45.1% | HS 578T breast -14%

O=C(/C(=N/O)S(=O)(=O)c1ccccc1)c1cccs1
inactive: RPMI-8226 leukemia 101% | OVCAR-8 ovarian 104% | OVCAR-5 ovarian 118% | OVCAR-4 ovarian 113% | SK-OV-3 ovarian 94% | IGROV1 ovarian 109% | OVCAR-3 ovarian 109% | HS 578T breast 118% | NCI/ADR-RES ovarian 97.3% | T-47D breast 93.2%

CCC1=C(c2ccc(OC)cc2)C(C)(C)Oc2c1ccc(O)c2CN1CCCC1
inactive: OVCAR-8 ovarian 58% | OVCAR-5 ovarian 68.3% | OVCAR-4 ovarian 60% | SK-OV-3 ovarian 73.9% | IGROV1 ovarian 51.4% | OVCAR-3 ovarian 54.7% | HS 578T breast 59.3% | NCI/ADR-RES ovarian 39.1%
active: RPMI-8226 leukemia 0.544% | T-47D breast -41.2%

O=[N+]([O-])c1ccc2c(c1)S(=O)c1cc([N+](=O)[O-])ccc1N2
inactive: RPMI-8226 leukemia 103% | OVCAR-8 ovarian 101% | OVCAR-5 ovarian 95.3% | OVCAR-4 ovarian 100% | SK-OV-3 ovarian 103% | IGROV1 ovarian 117% | OVCAR-3 ovarian 113% | HS 578T breast 99.7% | NCI/ADR-RES ovarian 102% | T-47D breast 96.6%

O=C1NCN(c2ccccc2)C12CCN(CCCC(c1ccc(F)cc1)c1ccc(F)cc1)CC2
inactive: RPMI-8226 leukemia 102% | OVCAR-8 ovarian 66.1% | OVCAR-5 ovarian 83.2% | OVCAR-4 ovarian 48.5% | SK-OV-3 ovarian 73.4% | IGROV1 ovarian 47.7% | OVCAR-3 ovarian 66.8% | HS 578T breast 69.3% | NCI/ADR-RES ovarian 69.9% | T-47D breast 94.2%

c1cncc(CNc2ccccc2-c2nnc(Nc3ccc4c(c3)OCO4)o2)c1
active: SK-OV-3 ovarian -3.15% | OVCAR-3 ovarian -22%
inactive: RPMI-8226 leukemia 27.5% | OVCAR-8 ovarian 26.1% | OVCAR-5 ovarian 25.2% | OVCAR-4 ovarian 36.3% | IGROV1 ovarian 25.2% | HS 578T breast 35.4% | NCI/ADR-RES ovarian 19.4% | T-47D breast 43.5%

CCN(CC)CCOc1ccccc1-n1c(C)ccc1-c1ccccc1
inactive: RPMI-8226 leukemia 63.2% | OVCAR-8 ovarian 97.5% | OVCAR-5 ovarian 101% | OVCAR-4 ovarian 106% | SK-OV-3 ovarian 99.5% | IGROV1 ovarian 71.4% | OVCAR-3 ovarian 78.9% | HS 578T breast 82.5% | NCI/ADR-RES ovarian 85.4% | T-47D breast 91.9%

Nc1c2ccccc2nc2ccccc12 (tested in a mixture with another compound)
inactive: OVCAR-5 ovarian 15.6% | OVCAR-4 ovarian 19% | SK-OV-3 ovarian 32.6% | IGROV1 ovarian 22.9% | OVCAR-3 ovarian 32.6% | HS 578T breast 42.9% | NCI/ADR-RES ovarian 19.4% | T-47D breast 28.9%
active: RPMI-8226 leukemia 7.88% | OVCAR-8 ovarian 4.39%

Cc1cc(=O)n2n1-c1ccc(Cl)cc1NC(=O)C2
inactive: RPMI-8226 leukemia 99.2% | OVCAR-8 ovarian 97% | OVCAR-5 ovarian 103% | OVCAR-4 ovarian 98.8% | SK-OV-3 ovarian 109% | IGROV1 ovarian 112% | OVCAR-3 ovarian 108% | HS 578T breast 117% | NCI/ADR-RES ovarian 108% | T-47D breast 118%

CCOc1nc(-c2ccccc2)cc2c(O)c(-c3nnco3)[nH]c(=O)c12
active: T-47D breast 2.73%
inactive: RPMI-8226 leukemia 48.3% | OVCAR-8 ovarian 30.6% | OVCAR-5 ovarian 101% | OVCAR-4 ovarian 51.5% | SK-OV-3 ovarian 59.3% | IGROV1 ovarian 36.7% | OVCAR-3 ovarian 27.8% | HS 578T breast 68% | NCI/ADR-RES ovarian 25.5%

Cc1ccc(C(=O)Nc2ccc(Cl)cc2C(=O)NCc2ccccc2)cc1
inactive: RPMI-8226 leukemia 77.8% | OVCAR-8 ovarian 87.9% | OVCAR-5 ovarian 100% | OVCAR-4 ovarian 79.5% | SK-OV-3 ovarian 117% | IGROV1 ovarian 84.1% | OVCAR-3 ovarian 91.6% | HS 578T breast 89.7% | NCI/ADR-RES ovarian 72.5% | T-47D breast 94%

Clc1ccc2nc(Cl)c3ccccc3c2c1
inactive: RPMI-8226 leukemia 70.9% | OVCAR-8 ovarian 50.8% | OVCAR-5 ovarian 78% | IGROV1 ovarian 48.6% | OVCAR-3 ovarian 35.3% | HS 578T breast 56.8% | NCI/ADR-RES ovarian 74.8%
active: OVCAR-4 ovarian -42.6% | SK-OV-3 ovarian 0.43% | T-47D breast -13.9%

O=C(CSc1nnc(Nc2ccccc2)s1)NCCc1ccc(F)cc1
active: IGROV1 ovarian -2.38%
inactive: RPMI-8226 leukemia 145% | OVCAR-8 ovarian 117% | OVCAR-5 ovarian 92.9% | OVCAR-4 ovarian 102% | SK-OV-3 ovarian 113% | OVCAR-3 ovarian 113% | HS 578T breast 119% | NCI/ADR-RES ovarian 99.3% | T-47D breast 94.8%
